# Laboratory results taken from PubChem BioAssay (EPA / NIEHS).
# The source made the active and inactive calls. Rule for the calls: active = hit-call score of the fitted dose curve at least 0.9, where 1 is the maximum; inactive = score below 0.9.
# Columns and labels:
# [1] = ATG_ISRE_CIS: Attagene CIS-FACTORIAL HepG2 Assay for human Interferon Regulatory Factor 1 (IRF1) binding to an Interferon-Stimulated Response Element (ISRE) (AID 2282948); conditions: HepG2 ISRE cis-reporter (Attagene), mRNA transcription readout; actives raise or lower the signal
# In short: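 Quantitation relies on labelled RT-PCR fragments separated by capillary electrophoresis. Human HepG2 cells bearing cis-promoter reporter constructs were treated 24 h; DMSO served as baseline for bidirectional fitting.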
# [2] = ATG_M_32_CIS: Attagene CIS-FACTORIAL HepG2 Assay for M32 Transcription Factor (Internal Marker) (AID 2282949); conditions: HepG2 Attagene cis-factorial M32 reporter, mRNA; actives raise or lower the signal;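 note: background control marker of the multiplexed CIS panel rather than a real target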
# In short: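 Fluorescent capillary electrophoresis peaks of HpaI-digested, FAM-labelled RT-PCR reporter products give the signal. Source: transiently transfected human liver HepG2 cells, 24 h after chemical dosing; bidirectional fitting against DMSO.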
# [3] = ATG_M_06_CIS: Attagene CIS-FACTORIAL HepG2 Assay for M06 Transcription Factor (Internal Marker) (AID 2282950); conditions: HepG2 Attagene CIS-FACTORIAL M06 internal marker reporter; actives raise or lower the signal
# In short: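 One of many multiplexed endpoints: HepG2 reporter mRNA after 24 h dosing, detected by RT-PCR and capillary electrophoresis fluorescence; gain or loss of signal analysed against DMSO.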
# [4] = molecular target: Hypoxia-inducible factor 1-alpha (Homo sapiens) (UniProt Q16665); experiment: ATG_HIF1a_CIS: Attagene CIS-FACTORIAL HepG2 Assay for human Hypoxia Inducible Factor 1 (HIF1A) (AID 2282951); conditions: HepG2 Attagene cis-factorial HIF1a reporter transcription; actives raise or lower the signal
# In short: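 Dosed 24 h, transfected HepG2 cells yielded total RNA whose reporter transcripts were RT-PCR-amplified and sized by capillary electrophoresis using fluorescent labelling; DMSO defined baseline, with gain and loss of signal both fitted.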
# [5] = molecular target: Hepatocyte nuclear factor 6 (Homo sapiens) (UniProt Q9UBC0); experiment: ATG_HNF6_CIS: Attagene CIS-FACTORIAL HepG2 Assay for human Hepatocyte Nuclear Factor 6 (HNF6) (AID 2282952); conditions: HepG2 Attagene cis-factorial HNF6 reporter transcription; actives raise or lower the signal
# In short: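 HepG2 cells transiently transfected with cis-element-driven multiplexed reporter units measuring endogenous transcription factor activity. After 24 h exposure, reporter mRNA quantified by RT-PCR, FAM-labelled fragments and capillary electrophoresis; bidirectional fitting versus DMSO.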
# [6] = molecular target: Heat shock factor protein 1 (Homo sapiens) (UniProt Q00613); experiment: ATG_HSE_CIS: Attagene CIS-FACTORIAL HepG2 Assay for human Heat Shock Transcription Factor 1 (HSE) (AID 2282953); conditions: HepG2 HSE cis-reporter, Attagene RNA transcription; actives raise or lower the signal
# In short: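 Using HepG2 with transfected cis-driven reporter constructs, compound effects on endogenous factor activity are scored as reporter mRNA change at 24 h. Detection: RT-PCR, HpaI digestion, capillary electrophoresis; bidirectional fitting to DMSO.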
# [7] = ATG_MRE_CIS: Attagene CIS-FACTORIAL HepG2 Assay for human Metal Responsive Element (MRE) (AID 2282954); conditions: HepG2 MRE cis-reporter transcription, Attagene multiplex; actives raise or lower the signal
# In short: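 Transient MRTU transfection of HepG2 (FuGene 6); 24 h dosing; total RNA → oligo(dT) RT, PCR, 6-FAM primer extension, HpaI cut, CE. Bidirectional fit vs DMSO.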
# [8] = ATG_PBREM_CIS: Attagene CIS-FACTORIAL HepG2 Assay for human Phenobarbital-responsive Enhancer Module (PBREM) (AID 2282955); conditions: HepG2 PBREM cis-reporter, Attagene multiplexed transcription; actives raise or lower the signal
# In short: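 Transfected liver-derived HepG2 cells exposed 24 h; PBREM reporter transcript quantified via RT-PCR and capillary electrophoresis, with activity in either direction referenced to DMSO.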
# [9] = molecular target: Paired box protein Pax-6 (Homo sapiens) (UniProt P26367); experiment: ATG_Pax6_CIS: Attagene CIS-FACTORIAL HepG2 Assay for human Paired Box 6 (PAX6) (AID 2282956); conditions: HepG2 CIS-FACTORIAL PAX6 reporter transcription, RNA readout; actives raise or lower the signal
# In short: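 After twenty-four hours of chemical exposure, transfected HepG2 cells are harvested for RNA. Cis-promoter reporter transcripts are amplified, fluorescently labelled and sized by capillary electrophoresis, with gain and loss of signal scored against DMSO.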
# [10] = ATG_PXRE_CIS: Attagene CIS-FACTORIAL HepG2 Assay for human Pregnane X Receptor Element (PXRE) (AID 2282957); conditions: HepG2 Attagene CIS-FACTORIAL PXRE reporter, mRNA; actives raise or lower the signal
# In short: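 HepG2 cells transiently transfected with cis-element-driven multiplexed reporter units; after 24 h chemical exposure, reporter mRNA measured by RT-PCR, 6-FAM labelling, HpaI digestion and capillary electrophoresis. Bidirectional fitting relative to DMSO.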
# [11] = ATG_PPRE_CIS: Attagene CIS-FACTORIAL HepG2 Assay for human Peroxisome Proliferator-activated Response Element (PPRE) (AID 2282958); conditions: HepG2 PPRE cis-element reporter, Attagene transcription factor profiling; actives raise or lower the signal
# In short: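 Measured endpoint: PPRE-controlled reporter mRNA, detected by RT-PCR and capillary electrophoresis fluorescence, from transiently transfected HepG2 cells 24 h after dosing. Curves fitted in both directions using DMSO baseline.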
# [12] = ATG_RORE_CIS: Attagene CIS-FACTORIAL HepG2 Assay for human RAR-related Orphan Receptor Element (RORE) (AID 2282959); conditions: HepG2 Attagene cis-factorial RORE reporter, mRNA; actives raise or lower the signal
# In short: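 Transiently transfected HepG2 reporter cells were treated 24 h. Reporter transcripts were detected by RT-PCR and capillary electrophoresis, with bidirectional fitting against DMSO.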
# [13] = ATG_Sox_CIS: Attagene CIS-FACTORIAL HepG2 Assay for human SRY-box transcription factor (SOX) (AID 2282960); conditions: HepG2 Attagene cis-factorial SOX reporter, mRNA; actives raise or lower the signal
# In short: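 Gain- or loss-of-signal endpoint, fitted bidirectionally with DMSO as negative control. Based on reporter mRNA from transfected HepG2 cells harvested 24 h post-treatment and quantified via RT-PCR and capillary electrophoresis.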
# [14] = molecular target: Transcription factor Sp1 (Homo sapiens) (UniProt P08047); experiment: ATG_Sp1_CIS: Attagene CIS-FACTORIAL HepG2 Assay for human Specificity Protein 1 (Sp1) (AID 2282961); conditions: HepG2 Sp1 cis-reporter transcription, actives raise or lower the signal
# In short: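 Endpoint reflects endogenous Sp1 transcriptional activity, not an exogenous fusion protein: HepG2 cells with transfected cis-regulated reporters, 24 h dosing, RT-PCR/capillary electrophoresis mRNA read-out, DMSO-normalised bidirectional fit.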
# [15] = ATG_SREBP_CIS: Attagene CIS-FACTORIAL HepG2 Assay for human Sterol Regulatory Element Binding (SREBP) (AID 2282962); conditions: HepG2 Attagene cis-factorial SREBP reporter, mRNA; actives raise or lower the signal
# In short: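 Twenty-four hours after chemical dosing of transfected HepG2 cultures, reporter RNA was converted to cDNA, amplified, end-labelled with 6-FAM and resolved by capillary electrophoresis. Responses were fitted relative to DMSO.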
# [16] = molecular target: Signal transducer and activator of transcription 3 (Homo sapiens) (UniProt P40763); experiment: ATG_STAT3_CIS: Attagene CIS-FACTORIAL HepG2 Assay for human Signal Transducer and Activator of Transcription 3 (STAT3) (AID 2282963); conditions: HepG2, Attagene cis-factorial STAT3 reporter transcription; actives raise or lower the signal
# In short: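 Endogenous STAT3-responsive cis-element activity was read in transiently transfected HepG2 cells after 24 h treatment. Reporter transcripts were quantified via RT-PCR and capillary electrophoresis, with DMSO as negative control and bidirectional curve fitting.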
# [17] = ATG_TA_CIS: Attagene CIS-FACTORIAL HepG2 Assay for human TA Basal Promoter (AID 2282964); conditions: HepG2 Attagene CIS-factorial TA basal promoter reporter; actives raise or lower the signal
# In short: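 Transient MRTU transfection of HepG2 preceded 24 h compound exposure. Reporter mRNA levels were then read by RT-PCR with capillary electrophoresis, and this background-control endpoint was fitted bidirectionally to DMSO.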
# [18] = ATG_TCF_b_cat_CIS: Attagene CIS-FACTORIAL HepG2 Assay for human T-Cell-Factor with beta-catenin (TCF/b-cat) (AID 2282965); conditions: HepG2 TCF/beta-catenin cis-reporter transcription, actives raise or lower the signal
# In short: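 Endogenous TCF/LEF activity read as reporter transcript level via RT-PCR and capillary electrophoresis fluorescence in transfected HepG2, 24 h exposure; gain or loss of signal fitted against DMSO controls.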
# [19] = ATG_TAL_CIS: Attagene CIS-FACTORIAL HepG2 Assay for human TAL Basal Promoter (AID 2282966); conditions: HepG2 Attagene cis-factorial TAL promoter reporter; actives raise or lower the signal;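 note: background control endpoint measuring basal TAL promoter reporter mRNA not a specific factor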
# In short: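 HepG2 cells transiently transfected with multiplexed cis-promoter reporter units, dosed 24 h. Reporter mRNA quantified by RT-PCR, 6-FAM labelling, HpaI digestion and capillary electrophoresis; TAL basal promoter serves as background control, fitted bidirectionally versus DMSO.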
# [20] = ATG_TGFb_CIS: Attagene CIS-FACTORIAL HepG2 Assay for human Transforming Growth Factor (TGF) (AID 2282967); conditions: HepG2 Attagene CIS TGFb reporter, mRNA transcription; actives raise or lower the signal
# In short: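 After a 24-hour incubation with compound, transfected HepG2 cells were lysed for RNA; reporter cDNA was amplified, fluorescently end-labeled and separated by CE. DMSO served as baseline for bidirectional fits.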
# Hypoxia-inducible factor 1-alpha (Homo sapiens), sequence (Q16665 whole entry, looked up): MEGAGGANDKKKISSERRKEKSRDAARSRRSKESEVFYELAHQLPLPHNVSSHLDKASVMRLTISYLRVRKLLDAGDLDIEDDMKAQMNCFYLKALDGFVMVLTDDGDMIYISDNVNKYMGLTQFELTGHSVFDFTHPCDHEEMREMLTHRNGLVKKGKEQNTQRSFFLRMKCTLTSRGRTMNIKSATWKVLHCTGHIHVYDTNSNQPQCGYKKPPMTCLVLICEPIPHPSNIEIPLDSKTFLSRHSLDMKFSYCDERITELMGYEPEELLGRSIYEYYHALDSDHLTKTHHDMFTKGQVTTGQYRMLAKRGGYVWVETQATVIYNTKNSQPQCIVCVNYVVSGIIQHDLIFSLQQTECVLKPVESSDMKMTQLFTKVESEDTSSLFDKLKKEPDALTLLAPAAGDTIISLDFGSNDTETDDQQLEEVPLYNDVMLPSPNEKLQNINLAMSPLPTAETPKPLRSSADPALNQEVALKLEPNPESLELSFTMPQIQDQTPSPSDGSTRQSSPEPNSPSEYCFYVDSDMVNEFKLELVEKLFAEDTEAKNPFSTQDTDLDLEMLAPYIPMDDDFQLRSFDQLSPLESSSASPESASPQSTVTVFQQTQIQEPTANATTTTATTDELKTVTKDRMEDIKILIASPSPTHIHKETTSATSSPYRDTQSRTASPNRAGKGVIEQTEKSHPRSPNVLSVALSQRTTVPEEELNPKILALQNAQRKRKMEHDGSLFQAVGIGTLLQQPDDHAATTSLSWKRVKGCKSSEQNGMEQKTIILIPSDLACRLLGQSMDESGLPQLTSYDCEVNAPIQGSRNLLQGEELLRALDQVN
# Signal transducer and activator of transcription 3 (Homo sapiens), sequence (P40763 whole entry, looked up): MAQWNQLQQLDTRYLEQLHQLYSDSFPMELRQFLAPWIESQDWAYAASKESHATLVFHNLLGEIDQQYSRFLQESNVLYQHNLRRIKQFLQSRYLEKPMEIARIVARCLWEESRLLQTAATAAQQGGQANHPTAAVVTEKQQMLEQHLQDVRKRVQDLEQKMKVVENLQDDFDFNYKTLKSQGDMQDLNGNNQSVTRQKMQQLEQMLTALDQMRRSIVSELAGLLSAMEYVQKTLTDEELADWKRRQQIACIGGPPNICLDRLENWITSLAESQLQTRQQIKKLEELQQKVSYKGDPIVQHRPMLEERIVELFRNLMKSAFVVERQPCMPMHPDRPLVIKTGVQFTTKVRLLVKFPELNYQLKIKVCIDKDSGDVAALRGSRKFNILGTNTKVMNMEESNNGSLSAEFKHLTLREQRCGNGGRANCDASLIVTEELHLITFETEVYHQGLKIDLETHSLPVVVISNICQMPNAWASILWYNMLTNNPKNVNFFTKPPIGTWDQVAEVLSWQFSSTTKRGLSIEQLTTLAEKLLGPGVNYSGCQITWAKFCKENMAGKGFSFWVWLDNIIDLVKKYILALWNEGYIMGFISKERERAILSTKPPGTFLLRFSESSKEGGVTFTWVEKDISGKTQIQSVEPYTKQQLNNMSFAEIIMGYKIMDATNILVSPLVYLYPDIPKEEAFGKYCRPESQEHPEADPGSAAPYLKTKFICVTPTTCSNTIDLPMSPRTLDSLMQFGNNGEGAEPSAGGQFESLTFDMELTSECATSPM
# Paired box protein Pax-6 (Homo sapiens), sequence (P26367 whole entry, looked up): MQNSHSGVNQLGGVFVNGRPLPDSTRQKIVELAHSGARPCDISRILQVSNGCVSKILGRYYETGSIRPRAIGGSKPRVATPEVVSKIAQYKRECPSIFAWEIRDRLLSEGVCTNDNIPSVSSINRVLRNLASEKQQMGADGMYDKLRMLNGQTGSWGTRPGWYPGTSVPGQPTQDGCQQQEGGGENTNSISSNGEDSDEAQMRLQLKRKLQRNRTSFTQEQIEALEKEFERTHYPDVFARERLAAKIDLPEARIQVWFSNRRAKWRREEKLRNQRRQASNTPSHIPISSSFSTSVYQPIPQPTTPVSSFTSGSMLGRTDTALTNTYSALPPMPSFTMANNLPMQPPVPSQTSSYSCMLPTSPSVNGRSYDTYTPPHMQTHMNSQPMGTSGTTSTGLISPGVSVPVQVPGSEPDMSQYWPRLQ
# Transcription factor Sp1 (Homo sapiens), sequence (P08047 whole entry, looked up, the tested form may be a part): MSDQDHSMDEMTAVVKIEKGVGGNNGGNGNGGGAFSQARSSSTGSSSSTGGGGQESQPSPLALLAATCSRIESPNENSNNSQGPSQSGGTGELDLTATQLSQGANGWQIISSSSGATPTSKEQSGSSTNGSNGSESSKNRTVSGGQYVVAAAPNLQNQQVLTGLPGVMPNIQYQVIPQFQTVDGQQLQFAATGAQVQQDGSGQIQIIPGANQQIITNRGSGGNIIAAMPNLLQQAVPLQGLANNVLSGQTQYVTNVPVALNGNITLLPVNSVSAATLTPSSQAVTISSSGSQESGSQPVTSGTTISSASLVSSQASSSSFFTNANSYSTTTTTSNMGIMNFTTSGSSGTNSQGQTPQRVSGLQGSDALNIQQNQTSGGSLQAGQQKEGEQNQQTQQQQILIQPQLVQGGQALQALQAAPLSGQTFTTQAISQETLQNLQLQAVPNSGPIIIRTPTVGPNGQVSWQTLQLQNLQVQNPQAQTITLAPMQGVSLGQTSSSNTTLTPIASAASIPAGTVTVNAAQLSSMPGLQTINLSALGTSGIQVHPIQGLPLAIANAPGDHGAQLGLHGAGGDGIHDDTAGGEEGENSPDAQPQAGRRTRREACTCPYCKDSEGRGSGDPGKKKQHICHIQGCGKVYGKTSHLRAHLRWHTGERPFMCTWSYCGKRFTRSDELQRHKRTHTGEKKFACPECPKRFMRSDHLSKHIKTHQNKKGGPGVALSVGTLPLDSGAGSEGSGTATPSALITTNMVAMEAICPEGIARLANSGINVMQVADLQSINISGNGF
# Hepatocyte nuclear factor 6 (Homo sapiens), sequence (Q9UBC0 whole entry, looked up, the tested form may be a part): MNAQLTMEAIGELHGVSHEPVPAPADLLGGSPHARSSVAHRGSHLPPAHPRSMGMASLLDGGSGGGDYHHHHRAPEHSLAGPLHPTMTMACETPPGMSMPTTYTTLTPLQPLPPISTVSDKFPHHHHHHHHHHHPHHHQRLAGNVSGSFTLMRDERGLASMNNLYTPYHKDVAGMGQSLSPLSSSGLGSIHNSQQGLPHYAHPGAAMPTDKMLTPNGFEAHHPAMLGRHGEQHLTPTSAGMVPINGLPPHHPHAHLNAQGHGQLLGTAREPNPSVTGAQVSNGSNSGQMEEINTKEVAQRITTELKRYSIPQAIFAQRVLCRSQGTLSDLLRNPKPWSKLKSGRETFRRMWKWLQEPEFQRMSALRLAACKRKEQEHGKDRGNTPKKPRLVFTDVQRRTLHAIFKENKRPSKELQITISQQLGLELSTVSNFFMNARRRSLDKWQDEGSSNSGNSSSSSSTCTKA
# Heat shock factor protein 1 (Homo sapiens), sequence (Q00613 whole entry, looked up): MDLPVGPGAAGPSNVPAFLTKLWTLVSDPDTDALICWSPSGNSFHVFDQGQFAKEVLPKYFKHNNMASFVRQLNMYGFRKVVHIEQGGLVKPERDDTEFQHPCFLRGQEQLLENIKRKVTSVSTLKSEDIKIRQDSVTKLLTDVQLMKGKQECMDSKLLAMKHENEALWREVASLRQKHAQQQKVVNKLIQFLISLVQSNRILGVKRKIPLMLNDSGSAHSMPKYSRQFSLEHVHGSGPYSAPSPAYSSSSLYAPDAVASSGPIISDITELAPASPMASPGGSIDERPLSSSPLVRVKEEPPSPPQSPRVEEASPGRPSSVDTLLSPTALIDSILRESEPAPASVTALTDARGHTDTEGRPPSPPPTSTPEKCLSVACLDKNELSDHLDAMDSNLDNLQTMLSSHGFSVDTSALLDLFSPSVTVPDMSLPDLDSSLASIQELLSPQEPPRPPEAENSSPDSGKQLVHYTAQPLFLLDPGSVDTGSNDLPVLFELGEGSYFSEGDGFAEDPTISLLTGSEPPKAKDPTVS
structure (smiles),measurement,setting,value
O=C(O)CCC(F)(F)C(F)(F)C(F)(F)C(F)(F)C(F)(F)C(F)(F)F,outcome,[1],inactive
same,outcome,[2],inactive
same,outcome,[3],inactive
same,outcome,[4],inactive
same,outcome,[5],inactive
same,outcome,[6],inactive
same,outcome,[7],inactive
same,outcome,[8],inactive
same,outcome,[9],inactive
same,outcome,[10],inactive
same,outcome,[11],inactive
same,outcome,[12],inactive
same,outcome,[13],inactive
same,outcome,[14],inactive
same,outcome,[15],inactive
same,outcome,[16],inactive
same,outcome,[17],inactive
same,outcome,[18],inactive
same,outcome,[19],inactive
same,outcome,[20],inactive
Brc1ccc(Oc2ccc(Br)cc2Br)cc1,outcome,[1],inactive
same,outcome,[2],inactive
same,outcome,[3],inactive
same,outcome,[4],inactive
same,outcome,[5],inactive
same,outcome,[6],inactive
same,outcome,[7],inactive
same,outcome,[8],inactive
same,outcome,[9],inactive
same,outcome,[10],inactive
same,outcome,[11],inactive
same,outcome,[12],inactive
same,outcome,[13],inactive
same,outcome,[14],inactive
same,outcome,[15],inactive
same,outcome,[16],inactive
same,outcome,[17],inactive
same,outcome,[18],inactive
same,outcome,[19],inactive
same,outcome,[20],inactive
CCOC(=O)CN[C@@H](C(=O)N1CC[C@H]1C(=O)NCc1ccc(/C(N)=N/O)cc1)C1CCCCC1,outcome,[1],inactive
same,outcome,[2],inactive
same,outcome,[3],inactive
same,outcome,[4],inactive
same,outcome,[5],inactive
same,outcome,[6],inactive
same,outcome,[7],inactive
same,outcome,[8],inactive
same,outcome,[9],inactive
same,outcome,[10],inactive
same,outcome,[11],inactive
same,outcome,[12],inactive
same,outcome,[13],inactive
same,outcome,[14],inactive
same,outcome,[15],inactive
same,outcome,[16],inactive
same,outcome,[17],inactive
same,outcome,[18],inactive
same,outcome,[19],inactive
same,outcome,[20],inactive
Cc1ccc(C)c(S(=O)(=O)O)c1,outcome,[1],inactive
same,outcome,[2],inactive
same,outcome,[3],inactive
same,outcome,[4],inactive
same,outcome,[5],inactive
same,outcome,[6],inactive
same,outcome,[7],inactive
same,outcome,[8],inactive
same,outcome,[9],inactive
same,outcome,[10],inactive
same,outcome,[11],inactive
same,outcome,[12],inactive
same,outcome,[13],inactive
same,outcome,[14],inactive
same,outcome,[15],inactive
same,outcome,[16],inactive
same,outcome,[17],inactive
same,outcome,[18],inactive
same,outcome,[19],inactive
same,outcome,[20],inactive
NNc1nc(-c2ccc([N+](=O)[O-])cc2)cs1,outcome,[1],inactive
same,outcome,[2],inactive
same,outcome,[3],inactive
same,outcome,[4],inactive
same,outcome,[5],inactive
same,AC50,[6],51.3 µM (active)
same,outcome,[7],inactive
same,outcome,[8],inactive
same,outcome,[9],inactive
same,outcome,[10],inactive
same,outcome,[11],inactive
same,outcome,[12],inactive
same,outcome,[13],inactive
same,outcome,[14],inactive
same,outcome,[15],inactive
same,outcome,[16],inactive
same,outcome,[17],inactive
same,outcome,[18],inactive
same,outcome,[19],inactive
same,outcome,[20],inactive
O=C(NCc1ncc(C(F)(F)F)cc1Cl)c1c(Cl)cccc1Cl,outcome,[1],inactive
same,outcome,[2],inactive
same,outcome,[3],inactive
same,outcome,[4],inactive
same,outcome,[5],inactive
same,outcome,[6],inactive
same,outcome,[7],inactive
same,outcome,[8],inactive
same,outcome,[9],inactive
same,AC50,[10],0.799 µM (active)
same,outcome,[11],inactive
same,outcome,[12],inactive
same,outcome,[13],inactive
same,outcome,[14],inactive
same,AC50,[15],10.1 µM (active)
same,outcome,[16],inactive
same,outcome,[17],inactive
same,outcome,[18],inactive
same,outcome,[19],inactive
same,outcome,[20],inactive
